# Experimental data: paper PMC5540273 (PLoS ONE, 2017)
# Read-outs that look alike come from different tables or passages of the source.
# Tests used:
# Details in all cases: n = 1
# EPHA4 = system: EPHA4
# EPHA5 = system: EPHA5
# EPHA6 = system: EPHA6
# EPHA7 = system: EPHA7
# EPHA8 = system: EPHA8
# EPHB1 = system: EPHB1
# EPHB2 = system: EPHB2
# EPHB3 = system: EPHB3
# EPHB4 = system: EPHB4
# EPHB6 = system: EPHB6
# ERBB2 = system: ERBB2
# ERBB3 = system: ERBB3
# ERBB4 = system: ERBB4
# ERK1 = system: T1, ERK1
# T1 construct: gene MAPK3
# ERK2 = system: T2, ERK2
# T2 construct: gene MAPK1
# ERK3 = system: T3, ERK3
# T3 construct: gene MAPK6
# ERK4 = system: T4, ERK4
# T4 construct: gene MAPK4
# ERK5 = system: T5, ERK5
# T5 construct: gene MAPK7
# ERK8 = system: T6, ERK8
# T6 construct: gene MAPK15
# ERN1 = system: ERN1
# [1] = concentration: 1 μM, replicates: in singlicate
# 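Further: KINOMEscan kinase panel screen.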
compound,measurement,setting,value
COc1cc2nccc(Nc3ccc(NC(=O)c4ccc(C)cc4)c(O)c3)c2cc1OC.Cl [GW440132],%Inh,EPHA4; [1],0%
same,%Inh,EPHA5; [1],0%
same,%Inh,EPHA6; [1],3%
same,%Inh,EPHA7; [1],2%
same,%Inh,EPHA8; [1],5%
same,%Inh,EPHB1; [1],6%
same,%Inh,EPHB2; [1],0%
same,%Inh,EPHB3; [1],12%
same,%Inh,EPHB4; [1],10%
same,%Inh,EPHB6; [1],19%
same,%Inh,ERBB2; [1],14%
same,%Inh,ERBB3; [1],0%
same,%Inh,ERBB4; [1],9%
same,%Inh,ERK1; [1],0%
same,%Inh,ERK2; [1],2%
same,%Inh,ERK3; [1],13%
same,%Inh,ERK4; [1],3%
same,%Inh,ERK5; [1],0%
same,%Inh,ERK8; [1],1%
same,%Inh,ERN1; [1],29%
C[C@@H]1CCCCN1c1cc(-c2ccc3c(N)n[nH]c3c2)nc(N)n1 [GSK2258759],%Inh,EPHA4; [1],2%
same,%Inh,EPHA5; [1],0%
same,%Inh,EPHA6; [1],1%
same,%Inh,EPHA7; [1],0%
same,%Inh,EPHA8; [1],3%
same,%Inh,EPHB1; [1],12%
same,%Inh,EPHB2; [1],0%
same,%Inh,EPHB3; [1],7%
same,%Inh,EPHB4; [1],15%
same,%Inh,EPHB6; [1],14%
same,%Inh,ERBB2; [1],18%
same,%Inh,ERBB3; [1],0%
same,%Inh,ERBB4; [1],12%
same,%Inh,ERK1; [1],8%
same,%Inh,ERK2; [1],0%
same,%Inh,ERK3; [1],5%
same,%Inh,ERK4; [1],0%
same,%Inh,ERK5; [1],0%
same,%Inh,ERK8; [1],0%
same,%Inh,ERN1; [1],0%
Cc1cccc(-c2nc(Nc3ccncc3)c3ccccc3n2)n1 [GW855857],%Inh,EPHA4; [1],18%
same,%Inh,EPHA5; [1],0%
same,%Inh,EPHA6; [1],0%
same,%Inh,EPHA7; [1],0%
same,%Inh,EPHA8; [1],7%
same,%Inh,EPHB1; [1],3%
same,%Inh,EPHB2; [1],16%
same,%Inh,EPHB3; [1],11%
same,%Inh,EPHB4; [1],26%
same,%Inh,EPHB6; [1],0%
same,%Inh,ERBB2; [1],7%
same,%Inh,ERBB3; [1],43%
same,%Inh,ERBB4; [1],0%
same,%Inh,ERK1; [1],0%
same,%Inh,ERK2; [1],9%
same,%Inh,ERK3; [1],0%
same,%Inh,ERK4; [1],7%
same,%Inh,ERK5; [1],30%
same,%Inh,ERK8; [1],17%
same,%Inh,ERN1; [1],0%
COc1ccc(Nc2nccc(NCCNC(=O)Nc3ccccc3F)n2)cc1 [GSK1379901],%Inh,EPHA4; [1],14%
same,%Inh,EPHA5; [1],0%
same,%Inh,EPHA6; [1],6%
same,%Inh,EPHA7; [1],7%
same,%Inh,EPHA8; [1],25%
same,%Inh,EPHB1; [1],0%
same,%Inh,EPHB2; [1],0%
same,%Inh,EPHB3; [1],27%
same,%Inh,EPHB4; [1],32%
same,%Inh,EPHB6; [1],4%
same,%Inh,ERBB2; [1],0%
same,%Inh,ERBB3; [1],0%
same,%Inh,ERBB4; [1],45%
same,%Inh,ERK1; [1],0%
same,%Inh,ERK2; [1],0%
same,%Inh,ERK3; [1],9%
same,%Inh,ERK4; [1],32%
same,%Inh,ERK5; [1],0%
same,%Inh,ERK8; [1],0%
same,%Inh,ERN1; [1],0%
Cc1ccc(NC(=O)Nc2cccc(C(F)(F)F)c2)cc1 [GSK955403],%Inh,EPHA4; 1 µM,6%
same,%Inh,EPHA5; 1 µM,0%
same,%Inh,EPHA6; 1 µM,0%
same,%Inh,EPHA7; 1 µM,2%
same,%Inh,EPHA8; 1 µM,3%
same,%Inh,EPHB1; 1 µM,5%
same,%Inh,EPHB2; 1 µM,3%
same,%Inh,EPHB3; 1 µM,0%
same,%Inh,EPHB4; 1 µM,0%
same,%Inh,EPHB6; 1 µM,21%
same,%Inh,ERBB2; 1 µM,0%
same,%Inh,ERBB3; 1 µM,17%
same,%Inh,ERBB4; 1 µM,0%
same,%Inh,ERK1; 1 µM,0%
same,%Inh,ERK2; 1 µM,0%
same,%Inh,ERK3; 1 µM,0%
same,%Inh,ERK4; 1 µM,0%
same,%Inh,ERK5; 1 µM,5%
same,%Inh,ERK8; 1 µM,0%
same,%Inh,ERN1; 1 µM,0%
COc1cc(Nc2nccc(N3CCC(NC(=O)Nc4cc(C)ccc4C)C3)n2)cc(OC)c1OC (centres unmarked) [GSK1379762],%Inh,EPHA4; [1],26%
same,%Inh,EPHA5; [1],0%
same,%Inh,EPHA6; [1],18%
same,%Inh,EPHA7; [1],25%
same,%Inh,EPHA8; [1],33%
same,%Inh,EPHB1; [1],12%
same,%Inh,EPHB2; [1],0%
same,%Inh,EPHB3; [1],16%
same,%Inh,EPHB4; [1],4%
same,%Inh,EPHB6; [1],89%
same,%Inh,ERBB2; [1],11%
same,%Inh,ERBB3; [1],0%
same,%Inh,ERBB4; [1],0%
same,%Inh,ERK1; [1],9%
same,%Inh,ERK2; [1],0%
same,%Inh,ERK3; [1],5%
same,%Inh,ERK4; [1],4%
same,%Inh,ERK5; [1],0%
same,%Inh,ERK8; [1],41%
same,%Inh,ERN1; [1],15%
Cc1cc(-c2ccc3c(c2)CC[C@@H](N[C@@H](C)c2ccccc2)C3)cnc1N.Cl [GW412617],%Inh,EPHA4; [1],13%
same,%Inh,EPHA5; [1],1%
same,%Inh,EPHA6; [1],10%
same,%Inh,EPHA7; [1],0%
same,%Inh,EPHA8; [1],8%
same,%Inh,EPHB1; [1],9%
same,%Inh,EPHB2; [1],0%
same,%Inh,EPHB3; [1],9%
same,%Inh,EPHB4; [1],11%
same,%Inh,EPHB6; [1],48%
same,%Inh,ERBB2; [1],0%
same,%Inh,ERBB3; [1],0%
same,%Inh,ERBB4; [1],0%
same,%Inh,ERK1; [1],0%
same,%Inh,ERK2; [1],12%
same,%Inh,ERK3; [1],5%
same,%Inh,ERK4; [1],0%
same,%Inh,ERK5; [1],0%
same,%Inh,ERK8; [1],29%
same,%Inh,ERN1; [1],0%
COc1ccccc1CNC(=O)c1cc(C(=O)c2ccccc2C)c[nH]1 [GSK364507],%Inh,EPHA4; [1],5%
same,%Inh,EPHA5; [1],0%
same,%Inh,EPHA6; [1],0%
same,%Inh,EPHA7; [1],8%
same,%Inh,EPHA8; [1],19%
same,%Inh,EPHB1; [1],25%
same,%Inh,EPHB2; [1],0%
same,%Inh,EPHB3; [1],6%
same,%Inh,EPHB4; [1],20%
same,%Inh,EPHB6; [1],11%
same,%Inh,ERBB2; [1],21%
same,%Inh,ERBB3; [1],0%
same,%Inh,ERBB4; [1],30%
same,%Inh,ERK1; [1],0%
same,%Inh,ERK2; [1],2%
same,%Inh,ERK3; [1],4%
same,%Inh,ERK4; [1],13%
same,%Inh,ERK5; [1],0%
same,%Inh,ERK8; [1],0%
same,%Inh,ERN1; [1],0%
CCn1c(-c2ccccn2)nc2cnccc21 [SB-736398],%Inh,EPHA4; [1],23%
same,%Inh,EPHA5; [1],0%
same,%Inh,EPHA6; [1],7%
same,%Inh,EPHA7; [1],0%
same,%Inh,EPHA8; [1],5%
same,%Inh,EPHB1; [1],0%
same,%Inh,EPHB2; [1],0%
same,%Inh,EPHB3; [1],12%
same,%Inh,EPHB4; [1],35%
same,%Inh,EPHB6; [1],0%
same,%Inh,ERBB2; [1],26%
same,%Inh,ERBB3; [1],14%
same,%Inh,ERBB4; [1],0%
same,%Inh,ERK1; [1],11%
same,%Inh,ERK2; [1],0%
same,%Inh,ERK3; [1],14%
same,%Inh,ERK4; [1],6%
same,%Inh,ERK5; [1],5%
same,%Inh,ERK8; [1],37%
same,%Inh,ERN1; [1],0%
Fc1cccc(COc2nnc(-c3ccc4c(c3)CCO4)o2)c1,%Inh,EPHA4; [1],0%
same,%Inh,EPHA5; [1],0%
same,%Inh,EPHA6; [1],11%
same,%Inh,EPHA7; [1],14%
same,%Inh,EPHA8; [1],16%
same,%Inh,EPHB1; [1],20%
same,%Inh,EPHB2; [1],0%
same,%Inh,EPHB3; [1],20%
same,%Inh,EPHB4; [1],16%
same,%Inh,EPHB6; [1],0%
same,%Inh,ERBB2; [1],3%
same,%Inh,ERBB3; [1],13%
same,%Inh,ERBB4; [1],0%
same,%Inh,ERK1; [1],0%
same,%Inh,ERK2; [1],13%
same,%Inh,ERK3; [1],0%
same,%Inh,ERK4; [1],0%
same,%Inh,ERK5; [1],8%
same,%Inh,ERK8; [1],0%
same,%Inh,ERN1; [1],15%
